SSB-PriA inh: blocks PriA binding to SSB C-terminal tail. hit rate 0.6% among 430,000. inhibition, % at 33 µM. AlphaScreen SSBct-PriA binding, biotinylated peptide; in the data active means inhibition mostly above about 37%, no sharp cut-off; inactive means mostly below about 20%
Sa RN4220 lethal: S. aureus RN4220 growth inhibition; AID 1259311; hit rate 0.33% among 330,000; OD600, 16 h; inhibition, % (no concentration beside the values); in the data active means inhibition above about 85%
VHR inh abs: blocks human VHR1 dual specificity phosphatase. P51452. recombinant VHR phosphatase, pNPP absorbance. inhibition, % at 13.3 µM. hit rate 0.52% among 290,000; in the data active means inhibition above about 50%
Target sequence (P51452 whole entry, looked up): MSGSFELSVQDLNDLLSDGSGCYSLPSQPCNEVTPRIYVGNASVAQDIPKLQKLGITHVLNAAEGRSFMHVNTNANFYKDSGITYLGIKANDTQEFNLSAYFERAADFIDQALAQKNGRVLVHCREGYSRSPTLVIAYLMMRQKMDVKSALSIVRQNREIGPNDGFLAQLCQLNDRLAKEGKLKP
PfHsp40 rescue: rescue of PfHsp40-mediated yeast toxicity | growth rescue, % at 12.5 µM | S. cerevisiae expressing PfHsp40, growth rescue, ATP luminescence | hit rate 0.68% among 340,000; in the data active means growth rescue above about 28%, passing the limit was not always enough;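 further: yeast W303a lacking pdr1 and pdr3 grown in galactose medium; growth measured after three days at 30 °C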
ugtP null kill: kills S. aureus RN4220 lacking UgtP; AID 1259309; growth inhibition, % (concentration not given with the values); S. aureus RN4220 ugtP deletion, OD600 growth, 16 h; hit rate 0.54% among 330,000; in the data active means growth inhibition above about 68%
Mtb hypoxia rep: reduces hypoxia-regulated biosensor signal in M. tuberculosis. M. tuberculosis hypoxia-regulated fluorescent reporter, fluorescence. fluorescence inhibition, % (no concentration beside the values). hit rate 0.1% among 300,000. AID 1159583; in the data active means fluorescence inhibition mostly above about 23%, no sharp cut-off; inactive means mostly below about 17%
Large screens that a line does not name were inactive; ! = not confirmed by another sample. Most compounds without a hit are left out; they make up all but 1.8% or so of the library.

CN(C)CCNC(=O)c1onc(CSc2ccc(F)cc2)c1C(=O)NCCN(C)C	PfHsp40 rescue 34
Cc1cc(N2CCCCC2)n2ncc(-c3ccc(Cl)cc3)c2n1	ugtP null kill 85
Cc1n[nH]c(C)c1Sc1ccccc1[N+](=O)[O-]	none
COc1cc(NC(=O)COC(=O)CNC(=O)C23CC4CC(CC(C4)C2)C3)cc(OC)c1	none (no result: VHR inh abs)
CC1CCN(C(=O)c2[nH]cnc2C(=O)N[C@@H](C)C(=O)OCc2ccccc2)CC1	SSB-PriA inh 44.1 (no result: Sa RN4220 lethal, ugtP null kill, Mtb hypoxia rep)
Cc1ccccc1-c1nc(C#N)c(N2CCC(C)CC2)o1	none
COc1cc(N=Nc2ccc3ccccc3c2)ccc1O	PfHsp40 rescue 153, ugtP null kill 94
C/C(=N/NC(=S)NCc1ccco1)c1cccc([N+](=O)[O-])c1	SSB-PriA inh 66 (no result: Sa RN4220 lethal, VHR inh abs, PfHsp40 rescue, ugtP null kill, Mtb hypoxia rep)
O=C(CCS(=O)(=O)c1ccc(F)cc1)Nc1nc(-c2ccccn2)cs1	SSB-PriA inh 43.0
CC[C@@H](C)[C@@H]1CN([C@@H](CN2CCC[C@H]2CN2C(N)=NC[C@@H]2Cc2ccccc2)C(C)C)C(=N)N1CCCC1CCCC1	none (no result: Sa RN4220 lethal, VHR inh abs, ugtP null kill, Mtb hypoxia rep)
N#Cc1c(N(CCO)CCO)nc(N)c2c(N)nc3c(c12)CC(=O)N3CC1CCCO1 (configuration not stated)	none
Clc1cccc(CSc2ncn(-c3ccccc3)n2)c1	PfHsp40 rescue 31.1
Cc1ccc(C)c(OCC(=O)Nc2cc(C(=O)O)cc(C(=O)O)c2)c1	VHR inh abs 53
Cc1ccccc1C(=O)NCCOc1ccc(F)cc1	none (no result: Sa RN4220 lethal, VHR inh abs, PfHsp40 rescue, ugtP null kill, Mtb hypoxia rep)
CC(=O)C(=NNc1ccccc1)Sc1cccc2cccnc12	none (no result: VHR inh abs, PfHsp40 rescue)
O=C(/C=C/c1ccccc1)NC(=S)NNC(=O)c1ccco1	PfHsp40 rescue 35
Cc1cc2ncc3c(n2n1)CCN(C(=O)c1cnoc1C)C3	none (no result: Sa RN4220 lethal, VHR inh abs, PfHsp40 rescue, ugtP null kill, Mtb hypoxia rep)
COc1ccccc1CNC(=S)Nc1ccc(F)cc1	none
Cc1cccc(NC(=S)NNC(=O)c2cc3c(s2)CCC(C)C3)c1C (configuration not stated)	PfHsp40 rescue 31
CC(C)=CCc1c2c(c3occ(-c4ccc(O)cc4)c(=O)c3c1O)C=CC(C)(C)O2	Sa RN4220 lethal 99.5, PfHsp40 rescue 38.9, ugtP null kill 100.0 (no result: Mtb hypoxia rep)
COc1ccc(/C=C2\SC(=S)N(CCC(=O)Nc3ccc(C(=O)O)cc3)C2=O)cc1	VHR inh abs 52
O=C(NCCN1Cc2cc(Cl)ccc2OCC1=O)c1cnccn1	SSB-PriA inh 50.0 (no result: Sa RN4220 lethal, VHR inh abs, PfHsp40 rescue, ugtP null kill, Mtb hypoxia rep)
Cc1ccccc1-c1nc(CSc2nc3c(c(=O)[nH]2)CCC3)c(C)o1	SSB-PriA inh 94
Nc1cc(N)nc(SCC(=O)Nc2ccc3c(c2)OCCCO3)n1	none
C/C(=N\NC(=S)NC1CCCCC1)c1c(F)cccc1F	PfHsp40 rescue 45 (no result: SSB-PriA inh, Sa RN4220 lethal, ugtP null kill, Mtb hypoxia rep)
CCc1ccc(/C=C2/SC(=S)N(CCC(=O)Nc3ccc(C(=O)O)cc3)C2=O)cc1	none (no result: SSB-PriA inh, Sa RN4220 lethal, ugtP null kill, Mtb hypoxia rep)
Cc1ccc(-c2nnc(NC(=O)COc3ccccc3)o2)cc1C	none (no result: Sa RN4220 lethal, VHR inh abs, PfHsp40 rescue, ugtP null kill, Mtb hypoxia rep)
CCN(CC)Cc1c(C(=O)NN=Cc2cccnc2)nnn1-c1nonc1N	none (no result: VHR inh abs, PfHsp40 rescue)
Cc1ccc2nc(C)c(NC(=O)Nc3cccc(Cl)c3)c(=O)n2c1	none (no result: Sa RN4220 lethal, VHR inh abs, PfHsp40 rescue, ugtP null kill, Mtb hypoxia rep)
CC(/C=C1\SC(=S)N(CCC(=O)Nc2cccc(C(=O)O)c2)C1=O)=C\c1ccccc1	ugtP null kill 86
CCC(C)OC(=O)c1cc(C)nc2c(Br)cc(Br)cc12 (configuration not stated)	VHR inh abs 58
c1cnc2c(SCc3ccc(-c4nnco4)cc3)cccc2c1	SSB-PriA inh 74 (no result: Mtb hypoxia rep)
COc1ccc(S(=O)(=O)c2cnc(SCC(=O)Nc3cccc(C)c3)[nH]c2=O)cc1	none (no result: Sa RN4220 lethal, VHR inh abs, PfHsp40 rescue, ugtP null kill, Mtb hypoxia rep)
O=C(C1CCCN1c1nc2ccccc2o1)N1CCN(S(=O)(=O)C2CC2)CC1 (configuration not stated)	none (no result: Sa RN4220 lethal, VHR inh abs, PfHsp40 rescue, ugtP null kill, Mtb hypoxia rep)
CCOC(=O)c1sc(NC(=O)C2CCCCC2)c(C#N)c1C	none (no result: Sa RN4220 lethal, VHR inh abs, PfHsp40 rescue, ugtP null kill, Mtb hypoxia rep)
O=C(CN1CC(=O)Oc2ccccc21)OCC(=O)c1ccc(Br)cc1	SSB-PriA inh 86 (no result: VHR inh abs, Mtb hypoxia rep)
CCOc1ccccc1NC(=O)CNC(=O)N1CC(=O)Nc2ccccc21	VHR inh abs 51.2
COC(=O)c1ccsc1NC(=O)C1CN(C(=O)c2ccc3c(c2)OCO3)C1	none (no result: Sa RN4220 lethal, VHR inh abs, PfHsp40 rescue, ugtP null kill, Mtb hypoxia rep)
CC(=O)Oc1c(Sc2ccccc2[N+](=O)[O-])c(C)nn1C(C)(C)C	PfHsp40 rescue 42

Screening data deposited in PubChem BioAssay by several laboratories.
